Calls of active or inactive are those of the source.
Assays:
[1] = test system: XIP peptide (Xip251-270) binding; experiment: XIP fragment 251-270 binding compounds – biochemical, small-molecule microarray, fluorescence 635/667 nm, 0.1 µg/mL protein, primary screen (AID 1182); details: fluorescent protein binding, 635 nm, higher = more signal, called active from +8 up or from −8 down
XIP peptide (Xip251-270) = experiment: compounds binding XIP fragment 251-270 – biochemical, small-molecule microarray, fluorescence 635/667 nm, 0.5 µg/mL protein, primary screen (AID 1183); details: fluorescence 635 nm, higher = more signal
[2] = blood-stage malaria parasite viability loss – strain 3D7, DAPI fluorescence, 100 nL, primary screen (AID 1184);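 also: parasites grown inside human red blood cells in medium with human serum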; details: P. falciparum 3D7 growth, 3 d, higher = more signal
[3] = target: Homeobox protein Hox-A13 (Mus musculus) (UniProt Q62424); experiment: disruptors of Hoxa13 oligonucleotide interaction – biochemical, fluorescence polarization, labeled oligonucleotide, primary screen (AID 1185); details: Hoxa13:DNA binding, 15 min, higher = more signal, called active from +8 up or from −8 down
Chain of Homeobox protein Hox-A13 (Mus musculus) (Q62424 whole entry, looked up): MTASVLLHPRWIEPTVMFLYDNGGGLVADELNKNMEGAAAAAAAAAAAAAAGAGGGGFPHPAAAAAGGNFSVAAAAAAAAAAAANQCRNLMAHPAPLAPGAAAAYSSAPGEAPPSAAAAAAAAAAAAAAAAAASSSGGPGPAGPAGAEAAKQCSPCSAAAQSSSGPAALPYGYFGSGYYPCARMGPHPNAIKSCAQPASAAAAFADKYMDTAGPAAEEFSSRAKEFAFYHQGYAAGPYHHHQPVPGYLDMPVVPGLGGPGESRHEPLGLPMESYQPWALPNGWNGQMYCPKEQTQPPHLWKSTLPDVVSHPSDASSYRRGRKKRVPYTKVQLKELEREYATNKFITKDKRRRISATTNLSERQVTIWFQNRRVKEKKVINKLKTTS

SMILES	composite z-score [1]	composite z-score (XIP peptide (Xip251-270))	z-score [2]	z-score [3]
COC(=O)CC=C[C@@H](C)[C@@H](C=NO[C@@H](C)c1cc(-c2c(C)cc(C)cc2C)no1)NS(=O)(=O)c1ccc(C)cc1	-0.105 (inactive)	-0.91	-0.842	-2.92 (inactive)
COC(=O)[C@H](C)NC(=O)CCC1CC(OC(=O)NCc2ccc3c(c2)OCO3)CC2(CCCC(COC(=O)NCc3cccc(C(F)(F)F)c3)O2)O1 (stereo partly specified)	0.2 (inactive)	0.717	-2.06	-5.57 (inactive)
COc1ccc(COC(=O)NN=C2C[C@@H](O)[C@@H](O)[C@@H]3[C@@H]4C(=O)N(C5CCCCC5)C(=O)[C@@H]4CC[C@H]23)cc1	-0.252 (inactive)	-1.02	-0.336	-5.48 (inactive)
O=C1C[C@@H](O)[C@@H](O)[C@@H]2[C@@H]3C(=O)N(C[C@@H]4CCCO4)C(=O)[C@@H]3CC[C@H]12	0.195 (inactive)	0.156	0.116	0.195 (inactive)
Cc1ccc(S(=O)(=O)N[C@H]2COC(=O)CC=C[C@@H](C)COC(=O)CC=C[C@@H]2C)cc1	0.172 (inactive)	0.921	0.641	-1.06 (inactive)
CC(=O)OC[C@H]1O[C@H](C#Cc2ccccc2)C=C[C@@H]1OC(C)=O	-0.794 (inactive)	0.823	0.0037	-3 (inactive)
COc1ccc(C#C[C@@H]2C=C[C@H](OC(C)=O)[C@@H](COC(C)=O)O2)cc1	3.11 (inactive)	0.443	0.714	-2.53 (inactive)
CC(CCN1CCCCc2nc(C)c(C)cc21)=NO[C@H](C)c1cn([C@H](CO)Cc2ccccc2)nn1	-0.28 (inactive)	0.542	-1.56	-5.13 (inactive)
COc1cccc([C@H]2Oc3ccc(OC)cc3C(=NO[C@@H]3O[C@H](COC(C)=O)[C@@H](OC(C)=O)[C@H](OC(C)=O)[C@H]3OC(C)=O)[C@@H]2O)c1	-0.481 (inactive)	-0.172	0.956	-5.19 (inactive)
O=c1n(Cc2cc3c(cc2Cl)OCO3)c(=O)n2n1CC[C@@H]1C(=NOCc3ccccc3)[C@H]3O[C@H]3[C@@H](O)[C@@H]12	0.0872 (inactive)	-0.0262	0.0783	0.962 (inactive)
CCOC(=O)C1=NO[C@]2(C=C(Br)C3(OCCCO3)[C@H]3O[C@H]32)C1	-0.788 (inactive)	0.857	0.99	0.136 (inactive)
CC(CCN1CCc2nc(-c3ccccc3)c(-c3ccccc3)cc2C1)=NOC[C@@H](O)[C@H]1O[C@@H]2OC(C)(C)O[C@@H]2[C@H]1O	0.176 (inactive)	0.528	0.688	-5.63 (inactive)
COc1cccc([C@H]2Oc3ccc(OC)cc3C(=NOC[C@@H](C)[C@H](OCc3ccccc3)C(C)C)[C@@H]2O)c1	0.305 (inactive)	-0.724	-0.157	-0.308 (inactive)
C[C@@H]1NC(=O)[C@@H](C)COC(=O)[C@H](C)NC(=O)[C@@H](C)COC1=O	-0.287 (inactive)	0.158	-1.46	0.969 (inactive)
CSCC[C@@H]1NC(=O)CC=C[C@@H](C)COC(=O)[C@@H](C)COC1=O	-0.082 (inactive)	-0.318	-0.866	0.572 (inactive)
CC(C)(C)N1C(=O)[C@H]2[C@H]3[C@H](O)[C@H](O)CC(=NO[C@@H]4O[C@H](CO)[C@@H](O)[C@H](O)[C@H]4O)[C@H]3CC[C@H]2C1=O	0.0127 (inactive)	0.271	-1.62	-4.08 (inactive)
CC(CCN1CCCCc2nc(C)c(C)cc21)=NO[C@@H](C)c1cn([C@H](CO)Cc2ccccc2)nn1	0.305 (inactive)	0.521	-0.257	-4.4 (inactive)
COC(=O)CC=C[C@@H](C)[C@@H](C=NOC(C)CN1CCCc2nc(C)c(C)cc21)OC (stereo partly specified)	0.327 (inactive)	0.274	0.004	-1.24 (inactive)
CC(C)=CCCC(C)=CCON=C1C[C@@H](O)[C@@H](O)[C@@H]2[C@@H]3C(=O)N(c4ccc(F)cc4F)C(=O)[C@@H]3CC[C@H]12	-0.163 (inactive)	0.37	0.0436	-2.5 (inactive)
CC(C)(C)N1C(=O)[C@H]2[C@H]3[C@H](O)[C@H](O)CC(=O)[C@@H]3CC[C@H]2C1=O	-0.138 (inactive)	0.419	-0.507	-0.472 (inactive)
C[C@@H]1CC[C@H]2C(=O)O[C@@H](Cc3ccccc3)CN2[C@H]1c1ccc(Br)cc1	0.128 (inactive)	0.174	0.209	-1.7 (inactive)
CC(C)=NOC[C@@H](C)[C@H](OCc1ccccc1)C(C)C	-0.0088 (inactive)	0.177	-0.89	1.47 (inactive)

SMILES	composite z-score [1]	composite z-score (XIP peptide (Xip251-270))	z-score [2]	z-score [3]
CO[C@H](C1CCCCC1)[C@H](C)C=CCC(=O)OCCCc1ccccc1	-0.74 (inactive)	0.628	-0.45	1.25 (inactive)
COc1cccc([C@H]2Oc3ccc(OC)cc3C(=NOC[C@@H](O)[C@H]3O[C@@H]4OC(C)(C)O[C@@H]4[C@H]3O)[C@@H]2O)c1	-0.815 (inactive)	0.697	0.187	-3.04 (inactive)
CC[C@@H](c1ccccc1)n1c(=O)n2n(c1=O)[C@H]1[C@H](O)[C@@H]3O[C@@H]3C(=O)[C@H]1CC2	-0.144 (inactive)	0.0999	-1.22	-1.59 (inactive)
COC(=O)[C@H](C)NC(=O)CCC1CC(OC(=O)NCc2ccc3c(c2)OCO3)CC2(CCCC(COC(=O)NCC(c3ccccc3)c3ccccc3)O2)O1 (stereo partly specified)	1.93 (inactive)	0.699	-1.77	-6.84 (inactive)
COC(=O)CC=C[C@@H](C)[C@@H]1C=C[C@H](O)[C@@H](CO)O1	0.0118 (inactive)	-0.518	0.247	-0.235 (inactive)
COc1ccc(COC(=O)NN=C2C[C@@H](O)[C@@H](O)[C@@H]3[C@@H]4C(=O)N(Cc5ccccc5)C(=O)[C@@H]4CC[C@H]23)cc1	0.0712 (inactive)	-0.0564	0.908	-1.81 (inactive)
CO[C@H]1COC(=O)[C@H](C)NC(=O)CC=C[C@@H](C)[C@H](OC)COC(=O)[C@@H](OCc2ccccc2)C=C[C@@H]1C	-0.296 (inactive)	-0.54	0.112	-0.22 (inactive)
CCOC(=O)NN=C1C[C@@H](O)[C@@H](O)[C@@H]2[C@@H]3C(=O)N(Cc4ccccc4)C(=O)[C@@H]3CC[C@H]12	-0.405 (inactive)	0.0213	-0.179	-1.48 (inactive)
CC(C)CON=C1C[C@@H](O)[C@@H](O)[C@@H]2[C@@H]3C(=O)N(C4CCCCC4)C(=O)[C@@H]3CC[C@@H]12	0.376 (inactive)	0.0112	-0.398	-4.41 (inactive)
O=c1n(Cc2cc3c(cc2Cl)OCO3)c(=O)n2n1CC[C@@H]1C(=NOC[C@@H](O)COCc3ccco3)[C@H]3O[C@H]3[C@@H](O)[C@@H]12	-0.45 (inactive)	0.108	-0.181	-0.786 (inactive)
COc1ccc(O[C@H]2C=C[C@@H](c3ccccc3)O[C@@H]2CON=CC[C@@H]2C=C[C@H](OC(C)=O)[C@@H](COC(C)=O)O2)cc1	0.21 (inactive)	-0.104	-0.483	-4.06 (inactive)
CCCNC(=O)OC[C@H]1O[C@H](CCON=C(C)CCN2CCc3nc(CC)c(CC)cc3C2)C=C[C@@H]1Oc1ccc(OC)cc1	-0.339 (inactive)	0.27	-2.17	-5.98 (inactive)
COC(=O)[C@H](C)NC(=O)CCC1CC(OC(=O)NCc2ccc3c(c2)OCO3)CC2(CCCC(COC(=O)NCCc3ccccc3OC)O2)O1 (stereo partly specified)	0.516 (inactive)	0.588	-0.143	-6.43 (inactive)
C=CC[C@@H]1C=C[C@H](ON=C[C@@H](C)[C@H](OCc2ccccc2)C(C)C)[C@@H](CO)O1	0.142 (inactive)	0.256	0.395	-4.51 (inactive)
CO[C@H]1COC(=O)CC=C[C@H](C)[C@@H](OC)COC(=O)[C@@H](C)NC(=O)CC=C[C@@H]1C	-0.303 (inactive)	0.54	-0.297	-1.25 (inactive)
COC(=O)CC=C[C@@H](C)[C@@H](C=NO[C@H](C)c1cn([C@@H]2COC[C@H]2O)nn1)NS(=O)(=O)c1ccc(C)cc1	-0.362 (inactive)	0.486	0.781	-1.63 (inactive)
CCOC(=O)NN=C1C[C@@H](O)[C@@H](O)[C@@H]2[C@@H]3C(=O)N(c4ccc(F)cc4F)C(=O)[C@@H]3CC[C@@H]12	0.015 (inactive)	-0.0246	-0.404	-1.23 (inactive)
CCOC(=O)NN=C1C[C@@H](O)[C@@H](O)[C@@H]2[C@@H]3C(=O)N(c4cccc(Oc5ccccc5)c4)C(=O)[C@@H]3CC[C@@H]12	0.187 (inactive)	0.651	-0.512	-4.18 (inactive)
Cc1ccc(S(=O)(=O)OC[C@H]2CN3[C@H](c4ccc(Br)cc4)[C@@H](C)CC[C@H]3C(=O)O2)cc1	0.225 (inactive)	0.564	0.565	-5.13 (inactive)
C=CC[C@@H]1C=C[C@H](ON=C(C)CCN2CCc3nc(-c4ccccc4)c(-c4ccccc4)cc3C2)[C@@H](CO)O1	0.957 (inactive)	0.58	-0.0674	-5.72 (inactive)
CC(C)CON=C1C[C@@H](O)[C@@H](O)[C@@H]2[C@@H]3C(=O)N(C4CCCCC4)C(=O)[C@@H]3CC[C@H]12	0.273 (inactive)	0.793	-0.0504	0.866 (inactive)
CCOC(=O)[C@H](CC(C)C)NC(=O)CCC1CC(OC(=O)NCc2cccc3ccccc23)CC2(CCCC(COC(=O)NCc3ccncc3)O2)O1 (stereo partly specified)	1.56 (inactive)	0.53	-0.652	-6.29 (inactive)

— PubChem BioAssay
